Rab9 prom act – qHTS Assay for Rab9 Promoter Activators. actives 2.8% (n = 320,000). Huh7 Rab9 promoter-luciferase reporter, luminescence, 24 h. Potency, µM (titrated, usually from 9.22 µM), most hits filed as activators; also: nearly all actives have a fitted effect of over 60% in size
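Luciferase signal after 10 min detection reagent at ambient indicates Rab9 promoter upregulation; stably transfected Huh7 cells were treated 24 h with compound in DMSO at 37 °C, 5% CO2.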
ELG1 genotoxic – qHTS screen for small molecules that induce genotoxicity in human embryonic kidney (HEK293T) cells expressing luciferase-tagged ELG1; Potency, µM (top dose mostly 46 µM), actives largely listed as activators; AID 504466, 2011; HEK293T ELG1-luciferase reporter, luminescence, 16 h; actives 1.3% (n = 330,000); also: nearly all actives have a fitted effect of over 60% in size
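Luminescence read-out: rising ELG1-luciferase signal, reflecting elevated ELG1 protein under genetic stress, flags genotoxic compounds. Cells were treated for 16 hr at 37 °C before ONE-Glo detection.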
SMN2 splice up – qHTS Assay for Enhancers of SMN2 Splice Variant Expression. HEK293 SMN2-luciferase splicing reporter, luminescence, 30-36 h. AID 1458, 2008. Potency, µM (series often up to 46.1 µM), actives largely listed as activators. actives 2.8% (n = 210,000); also: nearly all actives have a fitted effect of over 55% in size
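HEK293 cells carry an SMN2 […]–luciferase reporter in which exon 7 inclusion puts luciferase in frame. Cells were plated 10-12 h before compound addition, then incubated 30-36 h at 37C. ONE-Glo luminescence was read; sodium butyrate at 4.5 mM final served as control.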
FLuc modulator – qHTS profiling assay for firefly luciferase inhibitor/activator using purifed enzyme and Km concentrations of substrates (counterscreen for miR-21 project) | Potency, µM (highest dose often 57.5 µM), actives largely listed as inhibitors | Luciferin 4-monooxygenase (Photinus pyralis), P08659 | actives 6.9% (n = 360,000) | purified FLuc, Km substrates, luminescence inhibition; also: nearly all actives have a fitted effect of over 55% in size
Target sequence (P08659 whole entry, looked up): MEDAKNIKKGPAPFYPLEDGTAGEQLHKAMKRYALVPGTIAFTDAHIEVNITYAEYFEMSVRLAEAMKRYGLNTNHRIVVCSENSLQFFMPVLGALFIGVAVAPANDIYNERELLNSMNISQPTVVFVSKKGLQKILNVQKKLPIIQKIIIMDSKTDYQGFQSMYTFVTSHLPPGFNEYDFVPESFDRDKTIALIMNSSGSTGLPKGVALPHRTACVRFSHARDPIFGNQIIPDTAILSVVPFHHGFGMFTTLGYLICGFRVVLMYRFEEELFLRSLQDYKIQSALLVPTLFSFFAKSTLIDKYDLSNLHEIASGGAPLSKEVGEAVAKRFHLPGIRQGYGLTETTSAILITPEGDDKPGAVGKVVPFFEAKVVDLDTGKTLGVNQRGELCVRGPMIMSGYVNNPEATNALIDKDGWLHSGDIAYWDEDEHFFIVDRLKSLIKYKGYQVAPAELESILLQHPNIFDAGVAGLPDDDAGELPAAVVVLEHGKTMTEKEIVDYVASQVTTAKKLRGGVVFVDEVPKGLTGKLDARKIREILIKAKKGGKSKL
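Purified P. pyralis luciferase (10nM final) with 10uM D-luciferin and 10uM ATP (Km levels) in 50mM Tris acetate pH 7.5, 10mM Mg acetate, 0.01% Tween-20, 0.05% BSA; qHTS 6-point titration, ~60 µM downward; luminescence read.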
KinaseGlo FLuc – Counterscreen for Luciferase (Kinase-Glo TM) Inhibition. Kinase-Glo luciferase, ATP luminescence, 8 min. Potency, µM (highest dose often 38.3 µM), usual class: inhibitors. actives 0.28% (n = 200,000); also: nearly all actives have a fitted effect of over 60% in size
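Inhibition of Kinase-Glo luciferase light generation was assessed at 10 uM ATP in pH 7.2 imidazole buffer, with luminescence measured after eight minutes at ambient temperature.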
NPC1 promoter act – qHTS Assay for NPC1 Promoter Activators; Huh7 NPC1 promoter luciferase reporter, 24 h; Potency, µM (highest dose often 9.22 µM), most hits filed as activators; actives 2.4% (n = 320,000); AID 485313, 2010; also: nearly all actives have a fitted effect of over 60% in size
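Cells: Huh7 expressing luciferase under the NPC1 promoter, 1500/well. Seeded 2 h, compound added, incubated 24 h at 37 °C. Luciferase reagent, 10 min ambient, then luminescence.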
Numbers stand for hits; n = inactive; u = inconclusive; x = not tested or not shown; [ ] = another dose, or the depositor's remark. An excerpt weighted towards active compounds, which were near 7.3% of everything screened. Calls follow the shape of the dose curve; as a rule, active = well fitted curve in the direction sought with a large enough effect; inconclusive = small, poorly fitted or top-dose-only effect, or another doubt; inactive = no such curve, though single readings can be large; an effect the other way counts as inactive or inconclusive.

SMILES	Rab9 prom act	ELG1 genotoxic	SMN2 splice up	FLuc modulator	KinaseGlo FLuc	NPC1 promoter act
Cc1ccc(-c2nc3ccsc3c(=O)[nH]2)cc1	u	u	17.8µM	12µM	n	n
CC(C)c1ccc(/C=C2\SC(=S)N(CCC(=O)NCCCn3ccnc3)C2=O)cc1	n	n	x	2.39µM	x	n
CCN1CCc2nc3sc(C(=O)c4ccc(F)cc4)c(N)c3cc2C1	x	x	x	n	x	x
Cc1ccc(S(=O)(=O)n2c(C)nc3ccccc32)cc1	n	n	x	n	x	n
Cc1cc(Nc2ccccc2)n(-c2ccc(C(=O)O)cc2)n1	n	n	n	n	n	n
Cc1ccc(NC(=O)c2csnn2)c(C)c1	n	n	n	n	n	n
COC(=O)c1cccc(NC(=O)Cc2coc3cc(OC)ccc23)c1	u	n	n	16.9µM	n	n
CN(C)CCCNC(=O)/C(=N\O)c1ccccc1	n	n	n	n	n	n
O=C(NCC(O)CO)c1ccc2[nH]c3ccccc3c2c1 (stereo not drawn)	n	n	n	u	n	n
Nc1nc(NC(=O)c2ccccc2)nn1-c1ccccc1	n	u	u	u	n	n
CC1CCc2c(sc3nc(CSc4ncn[nH]4)[nH]c(=O)c23)C1 (stereo not drawn)	n	n	x	15µM	x	n
CC(C)(O)C#Cc1ccc(C(=O)N2CCN(c3ccccc3)CC2)cc1	n	n	n	n	n	n
CCOC(=O)/C(C#N)=C/Nc1ccccc1OC	2.2µM	u	u	6.7µM	n	3.2µM
Cc1ccc(-c2nc3cc(C(C)C)ccc3o2)cc1NC(=O)c1cc2ccccc2o1	x	x	n	2.4µM	x	x
CC(=O)N(/N=C1\Sc2ccccc2C1=O)c1ccc(C)cc1C	n	15µM	n	17µM	n	u
COc1ccc(-c2csc(N3CCN(C(=O)c4ccccc4)CC3)n2)cc1	n	n	n	u	n	n
Cc1cccc(/C=C2\CCC(C3CCCC3)C2=O)c1 (stereo not drawn)	n	u	n	4.8µM	n	n
Cc1cc(C)n(CCC(=O)N/N=C/c2ccccc2O)n1	n	n	x	n	n	n
Fc1ccc(-n2nnc(-c3nccs3)n2)cc1	0.501µM	3.66µM	x	3.38µM	x	0.501µM
O=C(Nc1nnc2n1CCS2)c1ccccc1	x	x	x	n	x	x
Cc1ccc(OC(C)C(=O)Nc2cc(C)on2)cc1 (stereo not drawn)	n	n	x	19µM	x	n
Oc1sc(C=Nc2ccc(F)cc2)c2ccccc12	2.8µM	n	10µM	u	n	3.2µM
C=CCSc1nnc(NC(=O)CSCc2c(C)noc2C)s1	x	n	x	x	x	x
C(=N\Nc1nc(-c2ccccn2)nc2ccccc12)/c1ccccc1	n	n	x	11µM	x	n
COC(=O)COc1cccc(NC(=O)c2cc(OC)cc(OC)c2)c1	n	n	n	u	n	n
SMILES	Rab9 prom act	ELG1 genotoxic	SMN2 splice up	FLuc modulator	KinaseGlo FLuc	NPC1 promoter act
Cc1cc(NS(=O)(=O)c2ccc(NC(=S)NC(=O)c3ccc(C(C)(C)C)cc3)cc2)no1	n	n	n	11µM	n	n
CCc1ccccc1Nc1nn2c(=O)c3ccc(C(=O)NCc4ccccc4Cl)cc3nc2s1	x	x	x	n	x	x
O=C(CCCOc1ccccc1)NN1C(=O)NC2(CCCCC2)C1=O	n	n	x	n	x	n
Cc1cccc(Cn2c(SCc3ccc(C(=O)NCc4ccccc4F)cc3)nc3cccnc32)c1	x	x	x	n	x	x
COc1ccc(Cc2nc(-c3ccc(-n4cccc4)cc3)no2)cc1	n	n	n	n	n	n
Cc1ccc(C)c(OCc2nc3ccccc3n2C)c1	x	x	n	u	x	x
CN(C)/C=C/C(=O)c1cnc(-c2ccccc2Cl)s1	1.3µM	u	13µM	9.5µM	n	2µM
CC(=O)c1ccc(N2CCN(c3ncnc4c3c(-c3ccccc3)cn4-c3ccc(C)c(Cl)c3)CC2)cc1	x	x	x	n	x	x
COCC(=O)N(C)c1nnc(-c2ccccn2)s1	n	21µM	20µM	u	n	n
O=C(c1ccc([N+](=O)[O-])o1)N1CCOCC1	n	n	n	n	n	n
COc1ccc(NC(=O)c2cc3ccc(O)cc3o/c2=N\O)cc1	n	u	x	0.27µM	x	u
O=C(O)CN1C(=O)c2cccc3cccc(c23)C1=O	x	x	n	x	n	x
CN(C(=O)c1cccc(NC(=O)c2ccccc2)c1)C1CCCCC1	n	n	x	n	x	n
CCc1nnc(NS(=O)(=O)c2ccc(N/C=C\C(=O)c3ccc(F)cc3)cc2)s1	n	n	n	19µM	n	n
CC(C)(C)c1ccc(C2CC2C(=O)N/N=C\c2ccc[nH]2)cc1 (stereo not drawn)	n	n	x	16.9µM	n	n
Cc1ccc2cccc(OC(=O)/C=C\c3ccccc3)c2n1	n	n	x	n	n	n
Cc1cc(NCCCN2CCOCC2)n2ncc(-c3ccccc3)c2n1	0.71µM	9.2µM	16µM	7.6µM	n	1µM
COCCOC(=O)C1=C(C)NC2=C(C(=O)CC(C)(C)C2)C1c1ccc(N(C)C)cc1 (stereo not drawn)	n	n	n	n	n	n
O=C(c1c[nH]c2ccccc12)N1CCN(Cc2ccccc2)CC1	n	n	n	21µM	n	n
Cc1cccc(C)c1NC(=O)N1CC=CCC1	n	n	x	n	x	n
CS(=O)(=O)Nc1cccc(C2=NN(S(C)(=O)=O)C(c3ccc4c(c3)OCO4)C2)c1 (stereo not drawn)	u	n	11µM	17µM	n	n
CN(C)c1ccc(C(=O)c2ccc(N(C)C)c3ccccc23)cc1	n	u	u	15µM	n	n
O=C(Nc1cc([N+](=O)[O-])ccc1F)C1CCN(S(=O)(=O)c2cccs2)CC1	x	n	x	x	x	x
CC(C)(C)C(=O)NCC12C=CC(O1)C1C(=O)N(c3ccccc3)C(=O)C12 (stereo not drawn)	n	n	n	n	n	n
COC(=O)CCN(C(=O)c1ccc(N2CCCC2)c([N+](=O)[O-])c1)c1ccccn1	n	n	n	n	n	n
SMILES	Rab9 prom act	ELG1 genotoxic	SMN2 splice up	FLuc modulator	KinaseGlo FLuc	NPC1 promoter act
CC1=NOC(=O)/C1=C/c1ccc2c(c1)OCO2	n	u	n	u	n	n
O=C1NN(c2cccc(Br)c2)C(=O)/C1=C\c1ccccc1	n[1.84 µM]	n	x	u	x	n
COc1cccc(OCc2cc(C(=O)N3CCN(C(C)=O)CC3)no2)c1	3.2µM	u	x	u	x	u
O=C(N/N=C\c1cccc(F)c1)c1ccc(Cn2cc(Br)c([N+](=O)[O-])n2)o1	n	n	x	u	n	n
CCCC(=O)Nc1nnc(CCc2ccccc2)s1	n	n	x	n	x	n
O=[N+]([O-])c1cc(/C=N/Nc2nc(N3CCCCC3)nc(N3CCCCC3)n2)ccc1O	n	n	u	15µM	n	n

Screening data as filed in PubChem.
